Screens as filed in PubChem BioAssay.
This is a sample that favours compounds with a hit; in the whole collection about 1.8% have one here.
NOD2-RIPK2 inh: NOD2-RIPK2 binding disruptors in cells, primary screen, fluorescence, CHO cells, BLA complementation; 360,000 tested, 0.38% active; AID 624267, 2012; inhibition, % at 4.98 µM; Receptor-interacting serine/threonine-protein kinase 2 (Homo sapiens), O43353; CCF4 ratio; in the data active means inhibition above about 21%;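 further: 0% = vehicle only and 100% = reference blocker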
Mcl1-Noxa inh: Mcl-1/Noxa binding inhibitors, primary screen, biochemical, TR-FRET, 1536-well; Induced myeloid leukemia cell differentiation protein Mcl-1 (Homo sapiens), Q07820; TR-FRET Mcl-1/Noxa peptide binding, 2 h; inhibition, % at 21.7 µM; 220,000 tested, 1.5% active;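 active means compounds that cut the protein-peptide binding signal by more than 50% relative to plate controls in a single-dose test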;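 further: His-tagged Mcl-1 with rhodamine Noxa BH3 peptide and terbium anti-His antibody; 0% = Mcl-1 plus Noxa peptide wells and 100% = peptide-only wells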
Mcl1-Bid inh: Mcl-1/Bid binding inhibitors, primary screen, biochemical, TR-FRET, 1536-well. Induced myeloid leukemia cell differentiation protein Mcl-1 (Homo sapiens), Q07820. TR-FRET Mcl-1/Bid-Dy647 peptide binding. inhibition, % at 21.7 µM. 220,000 tested, 0.97% active;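 active means compounds that cut the binding signal by more than half at the single screening dose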;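 further: His-tagged Mcl-1 with europium anti-His antibody binding Bid BH3 peptide; 0% = Mcl-1 plus peptide wells and 100% = peptide-only wells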
Bim-Mcl-1: inhibitors of Bim peptide binding to Mcl-1, primary screen, biochemical, bead-based flow cytometry, multiplex; Induced myeloid leukemia cell differentiation protein Mcl-1 (Homo sapiens), Q07820; 190,000 tested, 0.1% active; inhibition, % at 10 µM; Bim peptide-Mcl-1 binding; AID 1009, 2008; in the data active means inhibition above about 40%;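 further: 0% = no compound tracer wells and 100% = peptide blocker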
TLR9-MyD88 inh: inhibitors of TLR9-MyD88 association in cells, primary screen, cell-based, CHO, BLA complementation, fluorescence. Toll-like receptor 9 (Homo sapiens) + Myeloid differentiation primary response protein …. CCF4 FRET ratio. inhibition, % at 4.98 µM. 340,000 tested, 0.21% active;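 active means inhibition above the mean over all tested compounds plus 3 SD, cut at about 21% in these data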;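 further: 0% = DMSO only wells and 100% = clavulanate BLA inhibitor control wells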
TLR4-MyD88 BLA: inhibitors of TLR4-MyD88 association in cells, primary screen, cell-based, HeLa CL3-4, BLA complementation, FRET ratio | 200,000 tested, 0.18% active | inhibition, % at 8.4 µM | AID 861, 2007 | HeLa CL3-4 TLR4/MyD88 BLA complementation | Toll-like receptor 4 (Homo sapiens) + Myeloid differentiation primary response protein …; in the data active means inhibition above about 25%;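 further: 0% = vehicle and 100% = reference inhibitor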
TLR4-MyD88 conf: TLR4-MyD88 association inhibitors, retest, confirmation, cell-based, HeLa CL3-4, BLA complementation, FRET ratio; AID 941, 2007; inhibition, % at 8.4 µM; 350 tested, 50% active; CCF4 FRET ratio; shares compounds with TLR4-MyD88 BLA;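 active means mean inhibition across three repeat runs above about 25% carried over from the earlier screen, limit read from the data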;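 further: plate controls were DMSO only for no effect and clavulanic acid blocking BLA at full dose for full effect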
BLA inh HeLa: beta-lactamase inhibition flagged in TLR4-MyD88 counter-screen | HeLa BLA reporter, CCF4 FRET ratio | shares compounds with TLR4-MyD88 BLA | inhibition, % at 8.4 µM | 350 tested, 63% active;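 active means mean inhibition over three repeats above about 26% taken from the earlier screen, limit read from the data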;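 further: HeLa cells stably expressing beta-lactamase reporter as counterscreen for TLR4-MyD88 inhibitors; 0% = DMSO and 100% = clavulanic acid full inhibition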
TLR9-MyD88 cf: TLR9-MyD88 association inhibitors, retest, confirmation, cell-based, CHO, BLA complementation, fluorescence, triplicate. shares compounds with TLR9-MyD88 inh. 680 tested, 51% active. inhibition, % at 4.98 µM. CCF4 FRET ratio;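 active means mean inhibition across three repeats above about 21% taken from the earlier screen, limit read from the data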;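 further: blue over green emission ratio reports constitutive TLR9 MyD88 association via BLA complementation; 0% = DMSO vehicle wells and 100% = clavulanate BLA inhibitor wells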
Target sequence (Q9NR96 whole entry, looked up): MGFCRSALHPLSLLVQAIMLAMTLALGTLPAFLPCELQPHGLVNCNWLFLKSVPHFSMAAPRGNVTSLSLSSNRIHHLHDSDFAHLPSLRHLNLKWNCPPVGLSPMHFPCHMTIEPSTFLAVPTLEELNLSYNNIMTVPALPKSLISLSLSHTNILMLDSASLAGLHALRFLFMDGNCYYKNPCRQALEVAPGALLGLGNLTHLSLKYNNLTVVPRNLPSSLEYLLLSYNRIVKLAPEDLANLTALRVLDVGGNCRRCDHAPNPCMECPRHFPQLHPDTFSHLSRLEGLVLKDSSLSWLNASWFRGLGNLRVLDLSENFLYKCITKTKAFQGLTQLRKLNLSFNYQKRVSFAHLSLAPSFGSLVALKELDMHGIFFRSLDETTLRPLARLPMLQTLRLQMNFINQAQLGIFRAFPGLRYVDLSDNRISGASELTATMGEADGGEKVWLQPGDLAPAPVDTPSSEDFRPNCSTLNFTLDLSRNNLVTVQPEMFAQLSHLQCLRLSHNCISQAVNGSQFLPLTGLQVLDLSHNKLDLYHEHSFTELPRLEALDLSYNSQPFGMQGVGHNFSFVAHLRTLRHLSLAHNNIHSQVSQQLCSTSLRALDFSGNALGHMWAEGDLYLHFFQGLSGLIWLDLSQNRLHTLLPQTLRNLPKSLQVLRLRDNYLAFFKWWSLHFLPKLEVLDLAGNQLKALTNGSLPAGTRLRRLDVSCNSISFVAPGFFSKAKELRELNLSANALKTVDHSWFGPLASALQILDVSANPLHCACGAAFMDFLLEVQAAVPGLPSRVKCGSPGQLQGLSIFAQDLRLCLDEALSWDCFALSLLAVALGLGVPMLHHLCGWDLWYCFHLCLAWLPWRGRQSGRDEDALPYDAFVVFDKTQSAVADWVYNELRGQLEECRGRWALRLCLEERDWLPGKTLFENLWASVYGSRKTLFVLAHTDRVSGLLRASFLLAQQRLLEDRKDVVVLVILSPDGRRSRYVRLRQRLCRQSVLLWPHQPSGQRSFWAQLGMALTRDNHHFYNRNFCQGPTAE
BLA counter-1: beta-lactamase reporter inhibitors in CHO cells, artefact control for TLR9-MyD88 binding inhibitor project, cell-based, fluorescence. shares compounds with TLR9-MyD88 inh. CHO-BLA cells, CCF4 FRET ratio, BLA reporter. inhibition, % at 4.98 µM. 680 tested, 7% active;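 active means mean inhibition above a 50% cutoff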;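 further: counterscreen of TLR9-MyD88 hits on CMV-driven BLA in CHO-K1 cells; 0% = DMSO alone and 100% = clavulanate blocking BLA; higher means less blue over green ratio so more BLA blockade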
TLR9 CHO tox: CHO cell viability loss – luminescence, single concentration, cytotoxicity control for TLR9-MyD88 binding inhibitor project | shares compounds with TLR9-MyD88 inh | TLR9-MyD88 CHO cells cytotoxicity | inhibition, % at 4.98 µM | 680 tested, 39% active | AID 588336, 2011; in the data active means inhibition above about 11%
NOD2 RIPK2 conf: NOD2-RIPK2 binding disruptors, retest, confirmation, fluorescence, CHO cells, BLA complementation, triplicate. shares compounds with NOD2-RIPK2 inh. CCF4 FRET. inhibition, % at 4.98 µM. 1,200 tested, 70% active;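 active means mean inhibition across replicates above a set limit taken from the earlier primary screen, cut at about 21% in these data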;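 further: 0% = DMSO-only wells and the high end = clavulanate BLA-blocked wells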
BLA counter-2: counter-screen for NOD2-RIPK2 interaction inhibitors: BLA reporter | AID 624371 | CHO BLA reporter, CCF4 FRET ratio, counterscreen | inhibition, % at 4.98 µM | 1,200 tested, 57% active | shares compounds with NOD2-RIPK2 inh;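 active means mean inhibition above the low-control mean inhibition plus three low-control SD, cut at about 11% in these data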;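 further: 0% = DMSO only wells and 100% = clavulanate high control wells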
* hit, by the source's call.

`COc1ccc(-c2cc3nc(NCCNC(C)=O)n(C)c(=O)c3s2)c(C)c1` gave NOD2-RIPK2 inh 3.
For Oc1c(Cl)cc(Cl)cc1/C=C/c1ccc2cccc(O)c2n1 the results were NOD2-RIPK2 inh 37*, Mcl1-Noxa inh 82*, Mcl1-Bid inh -56, Bim-Mcl-1 2, TLR9-MyD88 inh 27*, TLR4-MyD88 BLA 34*, TLR4-MyD88 conf 19, BLA inh HeLa 43*, TLR9-MyD88 cf 20, BLA counter-1 18, TLR9 CHO tox -8, NOD2 RIPK2 conf 47* and BLA counter-2 54*.
For COc1ccc(C(=O)/C=C/c2ccc(N(C)C)cc2)c(OC)c1 the results were NOD2-RIPK2 inh 59*, Mcl1-Noxa inh -51, Mcl1-Bid inh -113, TLR9-MyD88 inh 36*, TLR9-MyD88 cf 29*, BLA counter-1 31, TLR9 CHO tox 0, NOD2 RIPK2 conf 62* and BLA counter-2 66*.
`C=CCn1c(CSc2ccccc2[N+](=O)[O-])n[nH]c1=S` gave NOD2-RIPK2 inh -11 and TLR9-MyD88 inh -3.
Screening Cn1c(-c2c(N)n(CCc3ccccc3)c3nc4ccccc4nc23)nc2ccccc21 returned NOD2-RIPK2 inh 69*, Mcl1-Noxa inh -58, Mcl1-Bid inh -72, Bim-Mcl-1 -2, TLR9-MyD88 inh 61*, TLR4-MyD88 BLA 69*, TLR4-MyD88 conf 51*, BLA inh HeLa 84*, TLR9-MyD88 cf 55*, BLA counter-1 56*, TLR9 CHO tox 1, NOD2 RIPK2 conf 73* and BLA counter-2 75*.
O=C1c2ccccc2C(=O)N1Cc1ccco1 was read as NOD2-RIPK2 inh 7, Mcl1-Noxa inh 8, Mcl1-Bid inh 3, Bim-Mcl-1 4, TLR9-MyD88 inh 11 and TLR4-MyD88 BLA -3.
CCc1c(C)nc2c(OC)cccc2c1SCCC(=O)O was read as NOD2-RIPK2 inh -1, Mcl1-Noxa inh 6, Mcl1-Bid inh -4, Bim-Mcl-1 -2, TLR9-MyD88 inh 11 and TLR4-MyD88 BLA 9.
For CN(C)CCCN1C(=O)c2cccc3c([N+](=O)[O-])ccc(c23)C1=O the results were NOD2-RIPK2 inh 82*, Mcl1-Noxa inh 14, Mcl1-Bid inh -6, Bim-Mcl-1 0, TLR9-MyD88 inh 70*, TLR4-MyD88 BLA 86*, TLR4-MyD88 conf 86*, BLA inh HeLa 109*, TLR9-MyD88 cf 55*, BLA counter-1 72*, TLR9 CHO tox 95*, NOD2 RIPK2 conf 90* and BLA counter-2 77*.
Cn1c(-c2c(N)n(C3CCCC3)c3nc4ccccc4nc23)nc2ccccc21 was read as NOD2-RIPK2 inh 29*, Mcl1-Noxa inh -50, Mcl1-Bid inh -32, Bim-Mcl-1 -2, TLR9-MyD88 inh 40*, TLR4-MyD88 BLA 68*, TLR4-MyD88 conf 69*, BLA inh HeLa 96*, NOD2 RIPK2 conf 78* and BLA counter-2 83*.
`CC(C)NC(=O)c1cc(C2CCCCN2S(=O)(=O)c2ccccc2)on1` (stereo not drawn) gave NOD2-RIPK2 inh 2.
CN1CCN(S(=O)(=O)c2ccc(N3CCN(c4ccccc4Cl)CC3)nc2)CC1 was read as NOD2-RIPK2 inh -5 and TLR9-MyD88 inh -2.
`O=[N+]([O-])c1ccc(N/N=C\c2cccn2-c2ccccc2)nc1` gave NOD2-RIPK2 inh 46*, Mcl1-Noxa inh -6, Mcl1-Bid inh -88, Bim-Mcl-1 -4, TLR9-MyD88 inh 34*, TLR4-MyD88 BLA 41*, TLR4-MyD88 conf 40*, BLA inh HeLa 62*, TLR9-MyD88 cf -14, BLA counter-1 29, TLR9 CHO tox 9, NOD2 RIPK2 conf 52* and BLA counter-2 54*.
Screening CCC(=O)OCCNc1cc(Sc2nc3ccccc3[nH]2)c2nonc2c1[N+](=O)[O-] returned NOD2-RIPK2 inh 80*, Mcl1-Noxa inh 57*, Mcl1-Bid inh -72, Bim-Mcl-1 1, TLR9-MyD88 inh 56*, TLR4-MyD88 BLA 29*, TLR4-MyD88 conf 20, BLA inh HeLa -10, NOD2 RIPK2 conf 93* and BLA counter-2 48*.
For Cc1cc(-c2nnc3n2N=C(c2ccc(-c4ccccc4)cc2)CS3)n[nH]1 the results were NOD2-RIPK2 inh 7, Mcl1-Noxa inh 4, Mcl1-Bid inh 7, Bim-Mcl-1 7, TLR9-MyD88 inh -12 and TLR4-MyD88 BLA -1.
